Data on 38 compounds can be found in PubChem BioAssay (NCATS).

Results filed as inconclusive are left out. Entries that show only a call come without a potency. Activity calls are given as the source filed them. Unless noted, calls come from the whole dose curve.

Test system in the first test: not listed separately
The test is described as follows: qHTS for Inhibitors of the Functional Ribonucleoprotein Complex (vRNP) of Lassa (LASV) Arenavirus: LASV Primary Screen - GLuc reporter signal (AID 1347082; calls by dose curve; tested in HEK293 reporter line; note: nearly all actives have a fitted effect of over 60% in size). Particulars: LASV minigenome vRNP, Gaussia luciferase reporter; series mostly up to 57.5 µM. On the technique in general: In qHTS, concentration-response curves come from the screen itself.
With `COc1ccc(OC(=O)N(CC(=O)O)Cc2ccc(OCCc3nc(-c4ccccc4)oc3C)cc2)cc1`, the Potency entry was “inactive”.
Still for that read-out and setting: the entry for `CCCCOc1ccc(CC(=O)NO)cc1` is “inactive”; for `CN1CCC(=C2c3ccccc3CC(=O)c3sccc32)CC1` it is “inactive”.
As for `CCC(=O)C(CCN(C)C)(c1ccccc1)c1ccccc1`, the Potency result is “inactive”.
`CC/C(=C(/CC)c1ccc(O)cc1)c1ccc(O)cc1`: the Potency result is “inactive”.

Test system in the next test: not listed separately
The test can be described thus: qHTS for Inhibitors of the Functional Ribonucleoprotein Complex (vRNP) of Lymphocytic Choriomeningitis Arenaviruses (LCMV): Viability assay - alamar blue signal for LCMV Primary Screen (AID 1347085; calls by dose curve; tested in HEK293 reporter line; note: nearly all actives have a fitted effect of over 80% in size; note: potency is the fitted concentration of half-maximal effect). Particulars: alamar blue viability counter-screen, LCMV vRNP screen cells; series mostly up to 57.5 µM.
For `CCCCCCCCCCCCCCCC[N+](C)(C)Cc1ccccc1`, the Potency entry is “inactive”.
As to `O=S(=O)(O)NC1CCCCC1`, the Potency result was “inactive”.
Regarding `COc1ccc2cc3[n+](cc2c1OC)CCc1cc2c(cc1-3)OCO2`, the Potency result is “inactive”.
Still for that read-out and setting: the entry for `CCC(=O)O[C@]1(C(=O)CCl)[C@@H](C)C[C@H]2[C@@H]3CCC4=CC(=O)C=C[C@]4(C)[C@@]3(F)[C@@H](O)C[C@@]21C` is “inactive”; for `O=c1[nH]c(=O)n([C@H]2C[C@H](O)[C@@H](CO)O2)cc1C(F)(F)F` it is 15.8 µM (active).
On the same count and under the same terms, with `Clc1ccc(Nc2nnc(Cc3ccncc3)c3ccccc23)cc1` the entry was “inactive”.
Still for that read-out and setting: the entry for `O=C(Nc1ccc([N+](=O)[O-])cc1Cl)c1cc(Cl)ccc1O` is “inactive”; for `CN1CCC(Nc2ncc3ncnc(Nc4ccc(F)c(Cl)c4)c3n2)CC1` it is “inactive”; for `CN(C)CCN(Cc1ccc(Cl)cc1)c1ccccn1` it is “inactive”.
`C[C@]12Cc3nonc3C[C@@H]1CC[C@@H]1[C@@H]2CC[C@@]2(C)[C@H]1CC[C@]2(C)O`: the Potency entry is “inactive”.
Consider `CCN(CC)CCOc1ccc(C(O)(Cc2ccc(Cl)cc2)c2ccc(C)cc2)cc1` (stereo not given), for which the Potency entry is “inactive”.
Same read-out and setting: the entry for `CN(C)CC/C=C1\c2ccccc2Sc2ccc(Cl)cc21` is “inactive”.
Still for that read-out and setting: the entry for `O=C(CCCN1CCN(c2ccc(F)cc2)CC1)NC1c2ccccc2CSc2ccccc21` (stereo not given) is “inactive”; for `COC[C@@H](c1ccc(C(F)(F)F)cc1)N1CCN(C2(C)CCN(C(=O)c3c(C)ncnc3C)CC2)C[C@H]1C` it is 38.5 µM (active).
`O=Cc1ccc(O)c(O)c1O`: the Potency result was “inactive”.
On the same count and under the same terms, with `CC(NCCC(c1ccccc1)c1ccccc1)c1ccccc1` (stereo not given) the entry was “inactive”; with `CCO[C@@H]1O[C@H](C(COCc2ccccc2)OCc2ccccc2)[C@H](OCc2ccccc2)[C@H]1O` (stereo not given in full), “inactive”.
`O=C(N[C@@H]1N=C(c2ccccc2F)c2cccc3c2N(CC3)C1=O)c1cc2ccccc2[nH]1`: the Potency result was “inactive”.
The same measure, in the same setting: with `CCCOc1ccc2nc(NC(=O)OC)[nH]c2c1` the figure was 0.0172 µM (active); with `CCOC(=O)[C@H](CCc1ccccc1)N[C@@H](C)C(=O)N(CC(=O)O)C1Cc2ccccc2C1`, “inactive”.
With `CCOC(=O)Nc1ccc(NCc2ccc(F)cc2)nc1N`, the Potency result was “inactive”.
For the compound `CN(C)C(=O)Oc1cc(OC(=O)N(C)C)cc(C(O)CNC(C)(C)C)c1` (stereo not given), the Potency entry is “inactive”.
Turning to `C[C@@H]1CN(CCCn2c3ccccc3c3ccccc32)C[C@H](C)N1`, the Potency result is “inactive”.
On to `COc1cc(N)c(Cl)cc1C(=O)NC1CCN(Cc2ccccc2)CC1`, for which the Potency entry was “inactive”.
Same read-out and setting: with `O=C(NOCC1CC1)c1ccc(F)c(F)c1Nc1ccc(I)cc1Cl` the entry was “inactive”; with `COc1ccc(OC(=O)N(CC(=O)O)Cc2ccc(OCCc3nc(-c4ccccc4)oc3C)cc2)cc1`, “inactive”; with `CCCCOc1ccc(CC(=O)NO)cc1`, “inactive”.
As for `CN1CCC(=C2c3ccccc3CC(=O)c3sccc32)CC1`, the Potency entry is “inactive”.
For the compound `CC/C(=C(/CC)c1ccc(O)cc1)c1ccc(O)cc1`, the Potency entry is “inactive”.

The target of a further test is Nucleoprotein (Lymphocytic choriomeningitis virus (strain Armstrong)) (UniProt P09992). The test can be described thus: qHTS for Inhibitors of the Functional Ribonucleoprotein Complex (vRNP) of Lymphocytic Choriomeningitis Arenaviruses (LCMV): LCMV Primary Screen - GLuc reporter signal (AID 1347086). Note: nearly all actives have a fitted effect of over 70% in size. Note: potency is the fitted concentration of half-maximal effect. Particulars: LCMV minigenome vRNP cell assay, Gaussia luciferase reporter; series mostly up to 57.5 µM.
Sequence of Nucleoprotein (Lymphocytic choriomeningitis virus (strain Armstrong)) (P09992 whole entry, looked up): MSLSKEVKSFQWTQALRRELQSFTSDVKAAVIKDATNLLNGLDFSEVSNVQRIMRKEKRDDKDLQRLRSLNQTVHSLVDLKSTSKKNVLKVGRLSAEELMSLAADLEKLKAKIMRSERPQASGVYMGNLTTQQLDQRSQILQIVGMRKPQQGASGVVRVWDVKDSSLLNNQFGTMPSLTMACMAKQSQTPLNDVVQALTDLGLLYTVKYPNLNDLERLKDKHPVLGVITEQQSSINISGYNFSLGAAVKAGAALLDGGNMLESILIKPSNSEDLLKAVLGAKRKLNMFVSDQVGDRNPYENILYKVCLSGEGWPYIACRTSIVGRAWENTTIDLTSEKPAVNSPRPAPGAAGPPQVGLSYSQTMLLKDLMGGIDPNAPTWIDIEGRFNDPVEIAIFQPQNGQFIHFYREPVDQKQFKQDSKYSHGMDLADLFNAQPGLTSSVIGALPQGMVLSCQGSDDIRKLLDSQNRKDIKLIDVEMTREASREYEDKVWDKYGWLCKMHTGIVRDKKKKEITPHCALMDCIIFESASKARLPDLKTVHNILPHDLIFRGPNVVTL
Consider `Cc1ccc2nc(N)[nH]c(=O)c2c1Sc1ccncc1`, for which the Potency result is “inactive”.
Still for that read-out and setting: with `O=C1N(c2ccccc2)c2ccccc2C1(Cc1ccncc1)Cc1ccncc1` the entry was “inactive”; with `CCCS(=O)c1ccc2nc(NC(=O)OC)[nH]c2c1` (stereo not given), “inactive”.
Same read-out and setting: the entry for `COc1cc(O)c(C(=O)c2ccccc2)cc1S(=O)(=O)O` is “inactive”.
As to `O=S(=O)(O)NC1CCCCC1`, the Potency entry is “inactive”.
As for `COc1ccc2cc3[n+](cc2c1OC)CCc1cc2c(cc1-3)OCO2`, the Potency is 19.3 µM (active).
The same measure, in the same setting: the entry for `C#C[C@]1(O)CC[C@H]2[C@@H]3CCc4cc(O)ccc4[C@H]3CC[C@@]21C` is “inactive”; for `CCC(=O)O[C@]1(C(=O)CCl)[C@@H](C)C[C@H]2[C@@H]3CCC4=CC(=O)C=C[C@]4(C)[C@@]3(F)[C@@H](O)C[C@@]21C` it is “inactive”; for `O=c1[nH]c(=O)n([C@H]2C[C@H](O)[C@@H](CO)O2)cc1C(F)(F)F` it is “inactive”.
Same read-out and setting: with `Clc1ccc(Nc2nnc(Cc3ccncc3)c3ccccc23)cc1` the entry was “inactive”.
As for `CCCSS/C(CCO)=C(\C)N(C=O)Cc1cnc(C)nc1N`, the Potency entry is “inactive”.
Same read-out and setting: the entry for `CN1CCC(Nc2ncc3ncnc(Nc4ccc(F)c(Cl)c4)c3n2)CC1` is “inactive”; for `CN(C)CCN(Cc1ccc(Cl)cc1)c1ccccn1` it is “inactive”; for `C[C@]12Cc3nonc3C[C@@H]1CC[C@@H]1[C@@H]2CC[C@@]2(C)[C@H]1CC[C@]2(C)O` it is “inactive”.
`CCN(CC)CCOc1ccc(C(O)(Cc2ccc(Cl)cc2)c2ccc(C)cc2)cc1` (stereo not given): the Potency entry was “inactive”.
Same read-out and setting: the entry for `CN(C)CC/C=C1\c2ccccc2Sc2ccc(Cl)cc21` is “inactive”; for `O=Cc1ccc(O)c(O)c1O` it is “inactive”; for `CCO[C@@H]1O[C@H](C(COCc2ccccc2)OCc2ccccc2)[C@H](OCc2ccccc2)[C@H]1O` (stereo not given in full) it is “inactive”.
The same measure, in the same setting: with `O=C(N[C@@H]1N=C(c2ccccc2F)c2cccc3c2N(CC3)C1=O)c1cc2ccccc2[nH]1` the entry was “inactive”; with `CCCOc1ccc2nc(NC(=O)OC)[nH]c2c1`, “inactive”.
On the same count and under the same terms, the entry for `CN1CCCC(n2nc(Cc3ccc(Cl)cc3)c3ccccc3c2=O)CC1` (stereo not given) is “inactive”; for `CCOC(=O)[C@H](CCc1ccccc1)N[C@@H](C)C(=O)N(CC(=O)O)C1Cc2ccccc2C1` it is “inactive”; for `CCOC(=O)Nc1ccc(NCc2ccc(F)cc2)nc1N` it is “inactive”.
As to `CN(C)C(=O)Oc1cc(OC(=O)N(C)C)cc(C(O)CNC(C)(C)C)c1` (stereo not given), the Potency entry was “inactive”.
As to `Cc1c(C)n(CCN(C)C)c2ccc(C(=O)OCCN(C)C)cc12`, the Potency result is “inactive”.
The same measure, in the same setting: with `C[C@@H]1CN(CCCn2c3ccccc3c3ccccc32)C[C@H](C)N1` the entry was “inactive”; with `COc1cc(N)c(Cl)cc1C(=O)NC1CCN(Cc2ccccc2)CC1`, “inactive”.
Turning to `O=C(NOCC1CC1)c1ccc(F)c(F)c1Nc1ccc(I)cc1Cl`, the Potency result was “inactive”.
Consider `COc1ccc(OC(=O)N(CC(=O)O)Cc2ccc(OCCc3nc(-c4ccccc4)oc3C)cc2)cc1`, for which the Potency result is “inactive”.
`CCCCOc1ccc(CC(=O)NO)cc1`: the Potency result was “inactive”.
Same read-out and setting: with `CN1CCC(=C2c3ccccc3CC(=O)c3sccc32)CC1` the entry was “inactive”.
